Here are results for 6 molecules from PubChem BioAssay (EPA / NIEHS).

Test [1] in a line: ATG_NFI_CIS: Attagene CIS-FACTORIAL HepG2 Assay for human Nuclear Factor I (NFI) (AID 2282989). The settings on record: HepG2 cis-regulatory reporter, NFI response element transcription; actives raise or lower the signal. The method, boiled down: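 Transfected HepG2 liver cells, exposed 24 h, supplied total RNA for oligo(dT) reverse transcription and reporter-specific PCR. Labelled, HpaI-cut fragments were sized by capillary electrophoresis; DMSO set the baseline for bidirectional fitting.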

The target in test [2] is Myc proto-oncogene protein (Homo sapiens) (UniProt P01106). Nature of the test: ATG_Myc_CIS: Attagene CIS-FACTORIAL HepG2 Assay for human Myelocytomatosis (Myc) Proto-Oncogene Transcription Factor (AID 2282990). To be noted: HepG2, Attagene cis-reporter transcription factor activity; actives raise or lower the signal. In outline:
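HepG2, transient MRTU transfection (cis promoters, endogenous TFs); 24 h dosing; TriZol RNA → oligo(dT) RT → PCR → 6-FAM primer extension → HpaI cut → CE. Bidirectional fit vs DMSO.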

Test [3] can be described thus: ATG_NF_kB_CIS: Attagene CIS-FACTORIAL HepG2 Assay for human Nuclear Factor Kappa B (NF-kB) (AID 2282991). The settings on record: HepG2 Attagene cis-factorial NF-kB reporter mRNA; actives raise or lower the signal. In outline: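 DMSO served as negative control and baseline for bidirectional curve fitting. Transiently transfected HepG2 cells were dosed for 24 h, then reporter transcripts were measured by RT-PCR with capillary electrophoresis detection.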

The nature of test [4]: ATG_NRF2_ARE_CIS: Attagene CIS-FACTORIAL HepG2 Assay for human Nuclear Factor Erythroid 2 Related Factor 2 (NFR2) response to Antioxidant Response Elements (ARE) (AID 2282992).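 For AC50: reporter mRNA level measured by RT-PCR and capillary electrophoresis fluorescence.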 To be noted: HepG2 Attagene ARE/NRF2 reporter, transcription factor activity; actives raise or lower the signal. In outline: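 Cis-factorial assay: transfected HepG2 reporter library, 24 h dosing, mRNA readout via RT-PCR/CE; DMSO-referenced bidirectional analysis.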

A short description of test [5]: ATG_Oct_MLP_CIS: Attagene CIS-FACTORIAL HepG2 Assay for human Octamer-Binding Transcription Factor (Oct) (AID 2282993). To be noted: HepG2 Attagene cis-factorial Oct reporter, mRNA; actives raise or lower the signal. The method, boiled down:
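Using HepG2 cells bearing transfected cis-reporter constructs, mRNA induction was read after 24 h by fluorescent RT-PCR and capillary electrophoresis, with DMSO defining baseline for gain- or loss-of-signal fits.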

In test [6] the target is Cellular tumor antigen p53 (Homo sapiens) (UniProt P04637). The experiment in a line: ATG_p53_CIS: Attagene CIS-FACTORIAL HepG2 Assay for human p53 Transcription Factor (AID 2282994). The settings on record: HepG2 p53 cis-element reporter, Attagene mRNA; actives raise or lower the signal. In outline:
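Using HepG2 hepatoma cells carrying cis-acting multiplexed reporters, mRNA induction is detected after a 24 h exposure. Gain- and loss-of-signal responses are fitted relative to DMSO-treated cells.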

A short description of test [7]: BSK_3C_TissueFactor: BioMAP Diversity Plus: 3C Assay for Tissue Factor Biomarker Activity (AID 2282997). To be noted: BioMAP 3C HUVEC, tissue factor biomarker readout; actives raise or lower the signal. In outline:
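Values derive from bidirectional curve fitting against DMSO of Tissue Factor ELISA signals, taken 24 h after dosing primary human umbilical vein endothelial cells.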

Test [8] in a line: BSK_3C_uPAR: BioMAP Diversity Plus: 3C Assay for Urokinase-type plasminogen activator receptor (uPAR) Biomarker Activity (AID 2282998). To be noted: BioMAP 3C HUVEC, uPAR biomarker ELISA; actives raise or lower the signal. The method, boiled down: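 In this endothelial cell-based assay, human umbilical vein primary cells were treated with chemicals and harvested at 24 h. uPAR was quantified using ELISA, with gains or losses fitted relative to DMSO controls.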
(In general: An ELISA detects its analyte on a solid surface through an enzyme-linked reagent.)

Test [9] can be described thus: BSK_3C_VCAM1: BioMAP Diversity Plus: 3C Assay for Vascular cell adhesion molecule 1 (VCAM1) Biomarker Activity (AID 2282999). To be noted: BioMAP 3C HUVEC, VCAM1 ELISA, cytokine-stimulated; actives raise or lower the signal. In outline: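 Endothelial cells from human umbilical vein are treated with test chemical. At 24 h, VCAM-1 is measured by ELISA, and responses in either direction are fitted relative to DMSO.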

Test [10] is described as follows: BSK_4H_Eotaxin3: BioMAP Diversity Plus: 4H Assay for Eotaxin 3 Biomarker Activity (AID 2283000).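 For outcome: CCL26 protein level quantified by ELISA in parallel with SRB cytotoxicity check.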 To be noted: primary human endothelial cells (HUVEC); actives raise or lower the signal. The method, boiled down:
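Endothelial primary cells (human umbilical vein) exposed to compound for 24 h. ELISA detection of Eotaxin-3.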

Test [11] concerns the target human Peroxisome Proliferator-activated Receptor delta (PPARd), PPARD (gene 5467) (UniProt Q03181). The experiment in a line: ATG_PPARd_TRANS: Attagene TRANS-FACTORIAL HepG2 Assay for human Peroxisome Proliferator-activated Receptor delta (PPARd) (AID 2283002; active = hit-call score of the fitted dose curve at least 0.9, where 1 is the maximum). The method, boiled down:
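Transient HepG2 transfection (multiple GAL4-UAS RTUs, chimeric receptor-Gal4); 24 h dosing; total RNA → oligo(dT) RT → PCR → 6-FAM primer extension → HpaI cut → CE. Positive direction vs DMSO.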

Read-out in test [12]: Intercellular Adhesion Molecule 1 (ICAM1), ICAM1 (gene 3383)
The experiment in a line: BSK_3C_ICAM1: BioMAP Diversity Plus: 3C Assay for Intercellular Adhesion Molecule 1 (ICAM1) Biomarker Activity (AID 2283003). To be noted: primary human endothelial cells (HUVEC); actives raise or lower the signal. In outline:
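Human vascular endothelial primary cells, 3C conditions, 24 h treatment. ICAM-1 by ELISA.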

A short description of test [13]: BSK_3C_Proliferation: Cell Proliferation Assessment in the BioMAP Diversity Plus: 3C Assay (AID 2283006).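 For AC50: potency may reflect either rise or fall in cell number versus DMSO.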 To be noted: primary human endothelial cells (HUVEC). In outline: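 Proliferation of human vascular endothelial primary cells after 48 h dosing, quantified as SRB-stained protein at 560 nm relative to DMSO.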
The target in test [14] is Peroxisome proliferator-activated receptor gamma (Homo sapiens) (UniProt P37231). The experiment in a line: ATG_PPARg_TRANS: Attagene TRANS-FACTORIAL HepG2 Assay for human Peroxisome Proliferator-activated Receptor-gamma (PPARg) (AID 2283007; active = hit-call score of the fitted dose curve at least 0.9, where 1 is the maximum). The method, boiled down:
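Chimeric NR-Gal4 transactivation is measured in transiently transfected HepG2 cells by reporter mRNA induction at 24 h. Detection uses RT-PCR with fluorescent labelling and capillary electrophoresis; DMSO defines baseline.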

In test [15] the target is Nuclear receptor subfamily 1 group I member 2 (Homo sapiens) (UniProt O75469). The experiment in a line: ATG_PXR_TRANS: Attagene TRANS-FACTORIAL HepG2 Assay for human Pregnane X Receptor (PXR) (AID 2283008; active = hit-call score of the fitted dose curve at least 0.9, where 1 is the maximum). In outline:
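Fluorescence intensity of FAM-labelled, HpaI-digested reporter amplicons, separated by capillary electrophoresis, quantifies induction. HepG2 cells with PXR-Gal4 trans-reporter system were exposed 24 h; DMSO defines baseline.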

For test [16], the target named is human Peroxisome Proliferator-activated Receptor alpha (PPARa), PPARA (gene 5465) (UniProt Q07869). The experiment in a line: ATG_PPARa_TRANS: Attagene TRANS-FACTORIAL HepG2 Assay for human Peroxisome Proliferator-activated Receptor alpha (PPARa) (AID 2283001; active = hit-call score of the fitted dose curve at least 0.9, where 1 is the maximum). The method, boiled down: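 Reporter transcripts from GAL4-UAS units in transfected HepG2 were quantified 24 h after dosing. Detection used reverse transcription, PCR, fluorescent primer extension and capillary electrophoresis, with DMSO as baseline.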
Sequence of human Peroxisome Proliferator-activated Receptor alpha (PPARa), PPARA (gene 5465) (Q07869 whole entry, looked up, the tested form may be a part): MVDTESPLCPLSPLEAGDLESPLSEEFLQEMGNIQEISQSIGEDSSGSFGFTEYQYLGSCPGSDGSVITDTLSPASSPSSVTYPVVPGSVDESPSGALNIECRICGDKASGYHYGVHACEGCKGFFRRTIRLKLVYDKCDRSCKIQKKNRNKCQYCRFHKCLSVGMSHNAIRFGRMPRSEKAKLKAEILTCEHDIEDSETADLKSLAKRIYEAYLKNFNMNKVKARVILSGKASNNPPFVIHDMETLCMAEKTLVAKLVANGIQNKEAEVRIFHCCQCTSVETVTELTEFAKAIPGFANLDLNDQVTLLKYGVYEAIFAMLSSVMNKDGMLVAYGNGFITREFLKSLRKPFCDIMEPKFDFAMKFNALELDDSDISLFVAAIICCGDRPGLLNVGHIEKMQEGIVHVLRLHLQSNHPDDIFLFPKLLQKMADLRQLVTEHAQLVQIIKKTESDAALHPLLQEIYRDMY

In test [17] the target is human Retinoic Acid Receptor beta (RARb), RARB (gene 5915) (UniProt P10826). The experiment in a line: ATG_RARb_TRANS: Attagene TRANS-FACTORIAL HepG2 Assay for human Retinoic Acid Receptor beta (AID 2283004; active = hit-call score of the fitted dose curve at least 0.9, where 1 is the maximum). In outline:
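HepG2, transient MRTU transfection, NR–Gal4 chimera, 24 h treatment; RT-PCR plus CE fluorescence detection of reporter mRNA; gain of signal vs DMSO.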

Test [18] has as its target human Retinoic Acid Receptor gamma (RARg), RARG (gene 5916) (UniProt P13631). Nature of the test: ATG_RARg_TRANS: Attagene TRANS-FACTORIAL HepG2 Assay for human Retinoic Acid Receptor gamma (RARg) (AID 2283009; active = hit-call score of the fitted dose curve at least 0.9, where 1 is the maximum). The method, boiled down:
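HepG2, RARg-GAL4 TRANS system, 24 h exposure; reporter mRNA by RT-PCR + CE fluorescence; increase over DMSO.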

The target in test [19] is human RAR-related Orphan Receptor beta (RORb), RORB (gene 6096) (UniProt Q92753). The experiment in a line: ATG_RORb_TRANS: Attagene TRANS-FACTORIAL HepG2 Assay for human RAR-related Orphan Receptor beta (RORb) (AID 2283010; active = hit-call score of the fitted dose curve at least 0.9, where 1 is the maximum). In outline:
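In this TRANS-format test, human HepG2 cells express chimeric NR-Gal4 fusion proteins driving GAL4-UAS reporters. After 24 h dosing, reporter transcripts are measured by fluorescent RT-PCR/capillary electrophoresis, with DMSO as negative control.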

Molecules are shown by their SMILES. Several values for one entry are separate records, joined by “and”; a condition that tells them apart may be missing. Equal values may be shown once. Inconclusive results are not listed. Some structures have more than one record in an assay (separate samples or runs), and their calls can disagree. Activity calls are given as the source filed them. Rule for the calls, unless noted: active = hit-call score of the fitted dose curve at least 0.9, where 1 is the maximum; inactive = score below 0.9.

Sequence of human Peroxisome Proliferator-activated Receptor delta (PPARd), PPARD (gene 5467) (Q03181 whole entry, looked up, the tested form may be a part): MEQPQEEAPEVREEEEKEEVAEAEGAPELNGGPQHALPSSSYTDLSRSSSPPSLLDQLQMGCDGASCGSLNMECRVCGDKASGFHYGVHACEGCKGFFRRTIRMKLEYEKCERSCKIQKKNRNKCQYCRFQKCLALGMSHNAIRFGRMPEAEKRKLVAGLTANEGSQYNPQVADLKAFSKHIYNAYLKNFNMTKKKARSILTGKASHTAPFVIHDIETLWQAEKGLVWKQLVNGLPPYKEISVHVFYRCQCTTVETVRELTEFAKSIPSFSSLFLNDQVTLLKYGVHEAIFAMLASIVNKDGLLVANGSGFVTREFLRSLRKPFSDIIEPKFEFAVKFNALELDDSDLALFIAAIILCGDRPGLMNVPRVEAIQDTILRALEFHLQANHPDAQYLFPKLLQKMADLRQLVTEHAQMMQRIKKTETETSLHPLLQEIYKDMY
Sequence of Myc proto-oncogene protein (Homo sapiens) (P01106 whole entry, looked up): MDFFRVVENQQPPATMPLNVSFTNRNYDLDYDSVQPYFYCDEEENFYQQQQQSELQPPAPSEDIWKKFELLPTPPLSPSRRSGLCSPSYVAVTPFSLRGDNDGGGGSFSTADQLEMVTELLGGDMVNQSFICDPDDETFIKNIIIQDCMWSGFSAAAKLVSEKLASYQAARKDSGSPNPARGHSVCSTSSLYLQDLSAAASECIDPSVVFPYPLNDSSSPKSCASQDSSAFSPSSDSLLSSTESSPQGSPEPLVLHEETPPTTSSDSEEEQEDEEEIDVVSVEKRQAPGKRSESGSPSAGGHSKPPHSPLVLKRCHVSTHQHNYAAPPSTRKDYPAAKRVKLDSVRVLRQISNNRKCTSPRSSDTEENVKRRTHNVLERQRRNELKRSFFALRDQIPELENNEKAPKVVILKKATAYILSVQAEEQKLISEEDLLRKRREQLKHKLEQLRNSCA
Sequence of Cellular tumor antigen p53 (Homo sapiens) (P04637 whole entry, looked up): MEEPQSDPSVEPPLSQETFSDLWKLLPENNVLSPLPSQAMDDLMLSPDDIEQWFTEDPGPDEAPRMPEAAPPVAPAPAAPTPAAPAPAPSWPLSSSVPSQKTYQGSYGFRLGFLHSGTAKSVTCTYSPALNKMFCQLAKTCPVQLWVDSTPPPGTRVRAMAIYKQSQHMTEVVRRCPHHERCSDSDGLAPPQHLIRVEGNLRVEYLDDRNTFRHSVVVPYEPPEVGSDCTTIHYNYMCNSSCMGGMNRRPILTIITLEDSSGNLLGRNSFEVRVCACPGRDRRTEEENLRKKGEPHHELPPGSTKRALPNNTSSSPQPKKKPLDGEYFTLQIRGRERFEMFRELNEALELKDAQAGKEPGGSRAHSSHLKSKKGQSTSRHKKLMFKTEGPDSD
Sequence of Peroxisome proliferator-activated receptor gamma (Homo sapiens) (P37231 whole entry, looked up, the tested form may be a part): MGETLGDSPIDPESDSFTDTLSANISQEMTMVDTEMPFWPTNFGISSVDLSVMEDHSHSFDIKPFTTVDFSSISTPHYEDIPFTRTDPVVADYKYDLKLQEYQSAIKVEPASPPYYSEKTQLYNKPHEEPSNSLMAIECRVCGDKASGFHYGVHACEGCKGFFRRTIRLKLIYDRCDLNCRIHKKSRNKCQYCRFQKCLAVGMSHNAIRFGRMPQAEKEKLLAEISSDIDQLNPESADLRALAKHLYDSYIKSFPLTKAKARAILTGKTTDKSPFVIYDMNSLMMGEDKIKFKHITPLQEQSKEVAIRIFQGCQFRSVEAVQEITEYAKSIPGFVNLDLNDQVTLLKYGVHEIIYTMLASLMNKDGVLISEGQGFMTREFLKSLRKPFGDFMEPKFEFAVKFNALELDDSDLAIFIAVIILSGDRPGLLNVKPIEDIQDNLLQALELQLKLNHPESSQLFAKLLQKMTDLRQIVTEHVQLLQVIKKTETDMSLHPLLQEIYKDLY
Sequence of Nuclear receptor subfamily 1 group I member 2 (Homo sapiens) (O75469 whole entry, looked up, the tested form may be a part): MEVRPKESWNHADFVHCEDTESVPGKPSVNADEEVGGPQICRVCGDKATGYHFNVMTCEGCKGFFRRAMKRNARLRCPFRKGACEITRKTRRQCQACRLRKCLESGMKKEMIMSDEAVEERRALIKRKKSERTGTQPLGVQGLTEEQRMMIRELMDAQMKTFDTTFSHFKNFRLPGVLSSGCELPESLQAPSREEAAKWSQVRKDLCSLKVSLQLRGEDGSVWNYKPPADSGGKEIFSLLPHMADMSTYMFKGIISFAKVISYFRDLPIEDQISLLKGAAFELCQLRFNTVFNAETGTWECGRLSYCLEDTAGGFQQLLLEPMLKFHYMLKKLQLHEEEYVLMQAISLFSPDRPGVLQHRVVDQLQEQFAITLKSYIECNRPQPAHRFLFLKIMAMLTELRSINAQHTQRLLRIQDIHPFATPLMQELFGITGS
Sequence of human RAR-related Orphan Receptor beta (RORb), RORB (gene 6096) (Q92753 whole entry, looked up, the tested form may be a part): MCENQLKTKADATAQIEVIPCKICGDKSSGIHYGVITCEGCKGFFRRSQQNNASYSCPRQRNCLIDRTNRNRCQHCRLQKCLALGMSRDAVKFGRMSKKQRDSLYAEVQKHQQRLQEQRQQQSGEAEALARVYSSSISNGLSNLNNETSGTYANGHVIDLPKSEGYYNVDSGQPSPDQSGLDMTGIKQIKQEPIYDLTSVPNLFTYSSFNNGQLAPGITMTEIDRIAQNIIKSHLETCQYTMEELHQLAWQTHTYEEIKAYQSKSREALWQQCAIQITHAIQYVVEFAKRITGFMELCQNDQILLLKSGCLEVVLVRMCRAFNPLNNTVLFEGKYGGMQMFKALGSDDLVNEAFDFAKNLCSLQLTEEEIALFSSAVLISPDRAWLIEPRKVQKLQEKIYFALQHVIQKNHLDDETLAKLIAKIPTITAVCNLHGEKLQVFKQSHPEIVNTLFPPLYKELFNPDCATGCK
Sequence of human Retinoic Acid Receptor beta (RARb), RARB (gene 5915) (P10826 whole entry, looked up, the tested form may be a part): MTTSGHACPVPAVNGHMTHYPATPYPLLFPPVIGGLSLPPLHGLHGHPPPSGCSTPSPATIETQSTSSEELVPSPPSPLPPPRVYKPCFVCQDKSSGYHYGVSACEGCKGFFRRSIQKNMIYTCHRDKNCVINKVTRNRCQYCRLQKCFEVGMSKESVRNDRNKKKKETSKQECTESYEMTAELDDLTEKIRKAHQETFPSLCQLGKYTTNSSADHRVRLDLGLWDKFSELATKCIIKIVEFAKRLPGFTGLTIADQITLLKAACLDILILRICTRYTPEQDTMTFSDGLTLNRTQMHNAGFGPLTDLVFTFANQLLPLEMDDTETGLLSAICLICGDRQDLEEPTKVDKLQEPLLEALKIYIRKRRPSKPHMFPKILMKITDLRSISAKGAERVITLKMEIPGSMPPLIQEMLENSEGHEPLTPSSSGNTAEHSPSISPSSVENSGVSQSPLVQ
Sequence of human Retinoic Acid Receptor gamma (RARg), RARG (gene 5916) (P13631 whole entry, looked up, the tested form may be a part): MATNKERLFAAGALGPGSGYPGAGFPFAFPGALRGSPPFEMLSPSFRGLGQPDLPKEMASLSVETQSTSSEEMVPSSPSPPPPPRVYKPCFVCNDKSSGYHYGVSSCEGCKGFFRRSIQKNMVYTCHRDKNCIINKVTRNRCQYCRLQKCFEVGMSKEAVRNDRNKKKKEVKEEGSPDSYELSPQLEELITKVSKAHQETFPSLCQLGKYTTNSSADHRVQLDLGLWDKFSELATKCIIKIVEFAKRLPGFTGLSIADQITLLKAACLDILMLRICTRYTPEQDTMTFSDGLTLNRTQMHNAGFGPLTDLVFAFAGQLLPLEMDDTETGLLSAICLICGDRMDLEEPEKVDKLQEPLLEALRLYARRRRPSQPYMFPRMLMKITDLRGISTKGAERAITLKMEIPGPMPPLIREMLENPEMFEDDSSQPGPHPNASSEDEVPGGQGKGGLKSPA

One may read the AC50 as the concentration at which the activity in the assay is half-maximal. As to `CC(c1ccc(O)cc1)(c1ccc(O)cc1)c1ccc(O)cc1`, the call in test [1], in [2], in [7], in test [11], in [12] and in [14] was inactive. The AC50 in [3] was 18.9 µM (active); in test [4], 19.6 µM (active); in test [5] it was 11.1 µM (active); in test [6], 11.1 µM (active); in test [8], 32.6 µM (active); in test [9], 29.8 µM (active). The figures for the AC50 in [10], in test [13] and in test [15] were 31.4 µM (active), 28 µM (active) and 2.93 µM (active), respectively.

Turning to `CCNc1nc(NC(C)C)nc(SC)n1`, the outcome in [1], in test [2], in test [3], in [4], in test [5] and in test [7] was inactive. Moreover, the result in test [8], in [9], in [10], in test [16], in test [11] and in [12] was inactive. Also, the outcome in [13], in [14] and in test [15] was inactive.

Regarding `Cc1cc2c3c(c1)C(c1ccccc1)=N[C@@H](NC(=O)c1ccncc1)C(=O)N3CC2`, the outcome in [1], in test [2], in [6], in [7], in [8] and in [9] was inactive. For the same molecule, the result in test [10], in test [16], in test [11], in [12], in test [17] and in [13] was inactive. The result in test [18] and in test [19] was inactive. The AC50 was 96.6 µM (active) in [4], 74 µM (active) in [5], 1.71 µM (active) in test [14] and 2.54 µM (active) in test [15].

`Cc1cccc(C)c1N`: the result in test [1], in [2], in test [3], in test [4], in test [5] and in test [6] was inactive. For the same molecule, the outcome in [7], in [8], in [9], in test [10], in test [12] and in [13] was inactive.

With `Clc1ccc(C(Cl)(Cl)Cl)cc1`, the result in test [1], in test [2], in [4], in test [5], in [6] and in test [7] was inactive. Further, the outcome in [8], in test [9], in [10], in [16], in test [12] and in [13] was inactive. Besides, the result in [14] and in test [15] was inactive.

For the molecule `CCOP(=S)(OCC)SCSC(C)(C)C`, the result in test [1], in test [2], in test [4], in test [5], in [6] and in [7] was inactive. Moreover, the outcome in [8], in test [9], in test [10], in test [11], in test [12] and in [14] was inactive. In addition, the AC50 in test [4] was 67 µM (active); in [13], 29.3 µM (active); in test [15], 3.49 µM (active) and 2.9 µM (active).
